Experimental data: PubChem BioAssay AID686979 (National Center for Advancing Translational Sciences (NCATS), 2013)
Among all 420,000 compounds or so, about 50,000 (12%) were called active. Roughly 26% stayed inconclusive and do not appear here. What follows is part of a selection rich in actives, with near analogues and random picks from the rest. Entries that show only a call come without a potency. A number with no mark means an inactive call. The call rests on the fitted dose curve; in most records, active means well fitted inhibition curve with a large enough effect; inconclusive means small, poorly fitted or top-dose-only effect; inactive means flat fitted curve, though single readings scatter.

Assay: qHTS for Inhibitors of human tyrosyl-DNA phosphodiesterase 1 (TDP1): qHTS in cells in presence of CPT; further: nearly all actives have a fitted effect of over 55% in size
Conditions: chicken DT40 Tdp1-/-;hTDP1 cells + 20 nM CPT, ATP luminescence, 48 h; series mostly up to 46.2 µM
Summary of the method: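 Cell growth measured by CellTiter-Glo luminescence after a minimum 48 h, 37 C compound exposure with 20 nM CPT in Tdp1-knockout DT40 cells stably expressing hTDP1, seeded 400/well; qHTS titration format.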
Potency means the concentration at half of the fitted maximal effect.

SMILES	Potency	activity change, negative = growth inhibition
O=C(NCc1ccc2c(c1)OCO2)C(=O)NCC1OCCN1S(=O)(=O)c1ccc(F)cc1 (configuration not stated)	inactive	–
COC(=O)[C@H]1[C@H]2C[C@H]3c4[nH]c5ccccc5c4CCN3C[C@@H]2CC[C@@H]1O	inactive	–
COc1cccc(CN(C)CC(=O)Nc2sc3c(c2C#N)CCC3)c1	inactive	–
COc1ccc(C(C)=O)cc1CSc1nc2nc(C)cc(C)n2n1	inactive	–
COC(=O)[C@]1(S(=O)(=O)c2ccccc2)C[C@@H]2ON=C(c3ccc(OC)cc3)[C@@H]2C1	inactive	–
CC[C@]12c3[nH]c4ccc(Cl)cc4c3CCN1C(=O)[C@@H](CC(=O)NCCN1CCOCC1)C[C@@H]2C(=O)N1CCN(C(=O)C2CC2)CC1	inactive	–
COc1cccc(CNC(=O)CCN2C(=S)NC(C)(C)CC2C)c1 (configuration not stated)	inactive	–
COc1cc2c(cc1OC)C(c1ccccc1Br)NC(=O)C2 (configuration not stated)	inactive	–
COc1ccc(CCNC(=O)c2ccc(NC(=O)CC3SC(N4CCCCC4)=NC3=O)cc2)cc1OC (configuration not stated)	inactive	–
Cc1c(C(=O)NCC2CCCN(C)C2)cnn1-c1nccc(-c2ccco2)n1 (configuration not stated)	inactive	–
Cc1ccc(S(=O)(=O)N2CCCCC2)cc1C(=O)N1CCN(CCO)CC1	inactive	–
COc1ccccc1C1CCN(c2ccc([N+](=O)[O-])cn2)CC1	inactive	–
COc1cccc(CNCc2ccc3c(c2)OCO3)c1	inactive	–
Cc1sc(C2C(C#N)=C(N)N(c3cccc(Cl)c3)C3=C2C(=O)CCC3)cc1CN1CCOCC1 (configuration not stated)	inactive	–
O=Cc1c(NCCc2cccc(F)c2)c2ccccc2[nH]c1=O	inactive	–
CCOC(=O)CNc1nc(Cl)nc(Nc2ccc(OC)cc2OC)n1	inactive	–
O=C(CSc1nnc(Cc2ccccc2)n1-c1ccccc1)N1CCOCC1	inactive	–
CN(CC(=O)NCCc1ccccc1)S(=O)(=O)c1cnc[nH]1	inactive	–
CCOC(=O)CN1C(=O)C(O)(CC(=O)c2ccccn2)c2ccccc21 (configuration not stated)	5.8 µM (active)	–
CCCCN1CC(CO)Oc2cccc(F)c2S1(=O)=O (configuration not stated)	inactive	–
CCCCCCC(=O)Nc1nc(C)c(-c2csc(Nc3cccc(OC)c3)n2)s1	20.6 µM (active)	–
CCOC(=O)c1ccccc1NC(=O)CCc1c(C)nc2c(c1C)c(=O)n(C)c(=O)n2C	inactive	–
CCCc1c(-c2ccccc2F)ncn1Cc1ccccc1OC	1.3 µM (active)	–
CC[C@]12c3[nH]c4cc(CCC(=O)N(C)C)ccc4c3CCN1C(=O)[C@@H](CC(=O)NCc1ccco1)C[C@@H]2C(=O)N1CCN(C(=O)c2ccco2)CC1	inactive	–
Cc1nc2ccc(NC(=O)C3CCCCC3)cc2s1	inactive	–

SMILES	Potency	activity change, negative = growth inhibition
COc1cc([N+](=O)[O-])cc([N+](=O)[O-])c1NC(=O)N1CCOCC1	inactive	–
O=C(CSc1cccc[n+]1[O-])c1ccc(-c2ccccc2)cc1	0.92 µM (active)	–
COc1ccc(-n2c(SCC(=O)Nc3sc4c(c3C#N)CCCC4)nnc2-c2ccc(O)cc2)cc1	inactive	–
COc1ccc(S(=O)(=O)N2CCN(C)CC2)c(C)c1	inactive	–
CCCCN(CCCC)CC(O)Cn1c2ccccc2c(=O)c2ccccc21 (configuration not stated)	inactive	–
CC1CCN(C2=NC(=O)/C(=C/c3cn[nH]c3-c3ccccc3)S2)CC1	inactive	–
Cc1ccc(CNC(=O)C2(C(F)(F)F)C/C(=C\Cc3ccccc3)CCCO2)o1 (configuration not stated)	16.4 µM (active)	–
COC(=O)[C@]1(C)CCC[C@@]2(C)C3CC[C@]4(OC(C)=O)C[C@@]3(CCC21)CC4=NO (some centres not stated)	16.4 µM (active)	–
COc1ccccc1N1CCN(C(CNC(=O)C(=O)NCc2ccc(C)cc2)c2cccnc2)CC1 (configuration not stated)	4.61 µM (active)	–
CN(CCc1ccccc1)C(=O)c1cccc(NC(=O)Cc2cccc(NC(=O)C3CCCN(C(=O)CCc4ccccc4)C3)c2)c1 (configuration not stated)	14.6 µM (active)	–
COc1ccc(-c2nnc(SCC(=O)c3ccco3)n2-c2ccccc2)cc1	inactive	–
Cc1nn(-c2ccccc2)c(Cl)c1/C=C/C(=O)c1ccc(O)cc1	inactive	–
CN1CCN(c2ccc(NC(=O)c3ccc4c(c3)OCCO4)cc2Cl)CC1	inactive	–
Cc1ccccc1NC(=O)NNC(=O)OC(C)(C)C	inactive	–
O=c1c(CN2CCOc3ccc(CN4CCC(Oc5cccnc5)CC4)cc3C2)coc2ccccc12	–	0.59% [at 9.04 µM]
CS(=O)(=O)c1ccc(-c2nnn(CC(=O)Nc3ccc4c(c3)OCCO4)n2)cc1	inactive	–
COc1cccc(NC(=O)CN(C)C(=O)CSCc2nc3scc(-c4cccs4)c3c(=O)[nH]2)c1	inactive	–
CN(C)CCCN(C(=O)COc1ccccc1)c1nc2c(Cl)cccc2s1	inactive	–
CSc1n[nH]c(=S)n1N	inactive	–
Cc1c(C(=O)N2CCOCC2)[nH]c2ccc(OCc3ccccc3)cc12	inactive	–
O=C(Nc1cccnc1Cl)c1cc(-c2cccc(Cl)c2)on1	inactive	–
Cc1sc2ncnc(SCC(=O)NC3CCS(=O)(=O)C3)c2c1C (configuration not stated)	inactive	–
COc1ccccc1C(=O)Nc1ccnn1C1CCN(Cc2cnn(C)c2)CC1	inactive	–
CC(=O)N1CCOc2ccc(S(=O)(=O)N3CCC(C(=O)Nc4ccccc4F)CC3)cc21	inactive	–
CCn1cc(CNC(=O)c2cc([N+](=O)[O-])c(C)c([N+](=O)[O-])c2)cn1	inactive	–

SMILES	Potency	activity change, negative = growth inhibition
O=C(CSc1ccsc1[N+](=O)[O-])N1CCCCC1	inactive	–
O=C(NNC(=S)NCc1ccco1)C(c1ccccc1)c1ccccc1	inactive	–
CCCCn1nc(C(=O)N2CCc3ccccc32)c2ccccc2c1=O	18.4 µM (active)	–
CC(C)=CCC/C(C)=C/C(=O)O	inactive	–
Cc1nc2nc(C)c(NS(=O)(=O)c3ccc(C(C)(C)C)cc3)c(=O)n2[nH]1	inactive	–
Cc1ccc2nc(COc3cccc(NC(=O)Nc4ccc(C)c(Cl)c4)c3)cc(=O)n2c1	inactive	–
COc1ccc(C2=NOC(COC(=O)c3ccc4ccccc4n3)C2)cc1 (configuration not stated)	inactive	–
O=C(CN1CCN(C(=O)c2ccco2)CC1)Nc1ccc2c(c1)OCO2	inactive	–
CNC[C@@H]1Oc2c(NS(C)(=O)=O)cccc2C(=O)N([C@@H](C)CO)C[C@H]1C	inactive	–
Cc1ccc(-c2ccc(CN3C(C(C)C)C(=O)N(Cc4cn(CCC5OCCO5)nn4)CCS3(=O)=O)cc2)cc1 (configuration not stated)	16.4 µM (active)	–
Cc1cccc(C)c1NC(=O)CN1CCN(c2ccc(F)cc2)CC1	14.6 µM (active)	–
COCCCNc1nc2ccccc2nc1NS(=O)(=O)c1ccc(F)cc1	inactive	–
Cc1ccc(N2CC(C(=O)NCCS(=O)(=O)N3CCN(c4ccccc4)CC3)CC2=O)cc1 (configuration not stated)	inactive	–
NS(=O)(=O)c1cc(C(=O)OCC(=O)NNC(=O)c2ccccc2)ccc1Cl	inactive	–
Cc1ccc(C)c(NC(=O)COC(=O)Cn2c(C)csc2=O)c1	inactive	–
O=C(O)c1ccc(/C=C2\SC(=S)N(NC(=O)c3ccc(Br)cc3)C2=O)cc1	inactive	–
C/C=C(\C)C(=O)O[C@H]1CC(C)=C2C(=O)C=C(C)C2[C@@H]2OC(=O)[C@@](C)(OC(=O)C=C(C)C)C21 (some centres not stated)	–	-19.3% [at 9.04 µM]
O=C(NCCCN1CCOCC1)c1ccccc1NS(=O)(=O)c1ccc(Br)cc1	inactive	–
CSCCC(NC(=O)c1ccc(Cl)cc1Cl)C(=O)NNC(=O)c1csc(N2CCOCC2)n1 (configuration not stated)	inactive	–
S=C(Nc1cccc(Cl)c1)Nc1ccc2cn[nH]c2c1	inactive	–
O=C(CCNC(=O)Cn1ccc2ccccc2c1=O)NCCC1=CCCCC1	inactive	–
O=C(c1ccc(N2CCCC2=O)cc1)N1CCN(c2ccc(C(F)(F)F)cc2[N+](=O)[O-])CC1	3.66 µM (active)	–
CCOC(=O)c1csc(NC(=O)c2ccc(S(=O)(=O)N3CCCC3)cc2)n1	inactive	–
Cc1cc(C#N)c(SCC(N)=O)nc1-c1ccc(F)cc1	inactive	–
CCN1/C(=C/c2ccc3ccc(C)cc3[n+]2CC)Sc2ccccc21	2.06 µM (active)	–

SMILES	Potency	activity change, negative = growth inhibition
CCOC(=O)N1CCC(=NNC(N)=O)CC1	inactive	–
CN(Cc1ccc(F)cc1)C(=O)CN1C(=O)c2ccccc2S1(=O)=O	inactive	–
CCC1C(=O)NCCN1C(=O)c1ccc2nc(Cc3ccc(OC)cc3)oc2c1 (configuration not stated)	inactive	–
CN1C(=O)/C(=C/C=C2\SCCN2C)OC1=S	inactive	–
O=C(NNC1=C(C(=O)C(F)(F)F)CCC1)c1ccncc1	1.64 µM (active)	–
COc1ccc(F)cc1C(=O)C1CCCN(C(=O)CCc2ccccn2)C1 (configuration not stated)	16.4 µM (active)	–
COc1ccc(-c2nc(Cn3c(=O)cc(C)c4c(C)nn(-c5ccccc5)c43)c(C)o2)cc1OC	inactive	–
C=CCn1c(SCC(=O)Nc2nc3ccccc3s2)nnc1-c1ccccc1O	inactive	–
CCc1cc2c(NC3CCCC3)ncnc2s1	7.31 µM (active)	–
C=CCO/N=C/C1=C(O)C(C(=O)OC)C(C)(C)CC1=O (configuration not stated)	inactive	–
COC(=O)Cc1ccc(OCC(=O)NC2CCCC2)cc1	inactive	–
Cc1nc(-c2ccc(F)cc2)c(CC(=O)Nc2cccc(S(=O)(=O)N3CCOCC3)c2)s1	inactive	–
Cc1ccc(N2C(=O)CC(Nc3cccc4ccccc34)C2=O)cc1 (configuration not stated)	inactive	–
CC1CCCCN1CC(=O)NCc1ccc2c(c1)OCO2 (configuration not stated)	inactive	–
CC(=O)Nc1ccc(NC(=O)CN2C(=O)COc3ccc(S(=O)(=O)N4CCCCC4)cc32)cc1	inactive	–
COc1ccc2oc(N)c(C=O)c(=O)c2c1	inactive	–
COc1cc(OC)c(NC(=O)Cc2ccc(-n3c(C)nc4cccnc43)cc2)cc1Cl	23.1 µM (active)	–
CCC(=O)c1ccc(OCC(O)CN2CC(C)OC(C)C2)cc1 (configuration not stated)	inactive	–
COCCNC(=O)CCCn1c(=O)c2ccccc2n(Cc2cccc([N+](=O)[O-])c2)c1=O	inactive	–
Cc1cc(C)cc(CN2CCc3nnc(C(NS(C)(=O)=O)C(C)C)n3CC2)c1 (configuration not stated)	inactive	–
O=C1C=C(c2cccc(Cl)c2)C[C@@H](c2ccc(F)cc2)C1	inactive	–
Cc1nn(Cc2ccc(F)cc2)c(C)c1NC(=O)c1cc(CC(C)C)on1	20.6 µM (active)	–
